Test results published in ChEMBL document CHEMBL3433997, “St. Jude Leishmania screening dataset” (2016).

Columns and labels:
Type in all cases: functional
[1] = target: Solute carrier family 2, facilitated glucose transporter member 1 (Homo sapiens) (UniProt P11166); test: ST_JUDE_LEISH: Cytotoxicity at 2uM final concentration against transgenic Leishmania Mexicana promastigotes LmGLUT1 that are glucose transport deficient and complemented with the human glucose transporter GLUT1. Activity is measured by DNA content using SYBR green in vitro
Chain of Solute carrier family 2, facilitated glucose transporter member 1 (Homo sapiens) (P11166 whole entry): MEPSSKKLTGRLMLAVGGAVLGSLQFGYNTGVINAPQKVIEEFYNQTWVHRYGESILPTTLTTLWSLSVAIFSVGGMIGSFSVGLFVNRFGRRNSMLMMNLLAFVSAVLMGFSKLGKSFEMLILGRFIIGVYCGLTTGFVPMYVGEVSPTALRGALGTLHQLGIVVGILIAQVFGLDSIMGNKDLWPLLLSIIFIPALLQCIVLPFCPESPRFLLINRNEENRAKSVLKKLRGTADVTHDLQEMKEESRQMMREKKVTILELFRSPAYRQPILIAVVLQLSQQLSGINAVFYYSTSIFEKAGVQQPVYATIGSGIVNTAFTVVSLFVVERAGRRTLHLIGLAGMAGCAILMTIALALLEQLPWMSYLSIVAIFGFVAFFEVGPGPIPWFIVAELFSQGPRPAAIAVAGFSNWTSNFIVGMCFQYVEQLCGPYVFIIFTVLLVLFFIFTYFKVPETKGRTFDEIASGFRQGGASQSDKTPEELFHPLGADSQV

[2] = target: Hexose transporter 1 (Plasmodium falciparum) (UniProt O97467); test: ST_JUDE_LEISH: Cytotoxicity at 2uM final concentration against transgenic Leishmania Mexicana promastigotes LmPfHT that are glucose transport deficient and complemented with the Plasmodium falciparum hexose transporter. Activity is measured by DNA content using SYBR green in vitro
[3] = target: Glucose transporter (Leishmania mexicana) (UniProt O61059); test: ST_JUDE_LEISH: Cytotoxicity at 2uM final concentration against transgenic Leishmania Mexicana promastigotes LmGT2 that are glucose transport deficient and complemented with the L. Mexicana glucose transporter 2. Activity is measured by DNA content using SYBR green in vitro

SMILES	inhibition [1] [%]	inhibition [2] [%]	inhibition [3] [%]
N[C@@H](COc1cccc2c(-c3ccncc3)c(-c3cccc(NC(=O)Nc4ccccc4)c3)nn12)c1ccccc1	-2.24	-1.71	-2.62
Nc1cccc(CNCc2ccc(-c3cccc(-c4nc5ccccc5[nH]4)c3)cc2)c1	1.2	0.24	-0.54
CN(CCN)Cc1cccc(-c2cccc(-c3nc4cc(C(F)(F)F)ccc4[nH]3)c2)c1	2.68	2.47	3.72
Nc1nccc2ccc(-c3ccsc3)cc12	5.2	3.92	4.09
Cc1sc(C)c(CNCCCNc2cc(=O)c3ccccc3[nH]2)c1Br	2.08	2	-3.4
COc1cc(CNCCCNc2nc3ncccc3[nH]2)c2[nH]cc(Br)c2c1	23.9	43.1	21.6
CCOCCCNc1ncc(-c2ccsc2)c(-c2nc(C)cs2)n1	8	6.73	7.32
N#CCCn1nc(-c2ccc(Cl)cc2)c2c(c1=O)CCCC2	0.21	1.16	1.01
CC(=O)Nc1ccc(CN2CCC(NC(=O)c3ccc(-c4cccc(OC(C)C)c4)s3)CC2)cc1	6.04	2.62	7.43
COc1cc(-c2nc(-c3ccccc3)c(-c3ccccc3)[nH]2)cc(OC)c1O	-0.19	-0.87	-1.53
COc1cccc(NC(=O)NC2CCN(c3ccnc(Nc4ccc(F)cc4)n3)C2)c1 (stereo not given)	0.39	6.07	3.8
CN1CCC(NCc2cccc(-c3ccc(S(=O)(=O)NCCc4ccccn4)cc3)c2)CC1	3.76	2.04	-2.17
O=C(NC1CCN(Cc2ccccc2O)C1)c1ccc(Cl)c(Cl)c1 (stereo not given)	0.72	0.7	-5.99
Clc1cccc(-c2nc(Nc3ccnc(-c4ccc(CN5CCOCC5)cc4)c3)c3ccccc3n2)c1	4.42	3.91	3.58
O=C(NCc1cccc(F)c1)Nc1cccc(-c2cccc(-c3nc4ccccc4[nH]3)c2)c1	7.33	5.52	7.79
COc1cc2cc(-c3nc4ccccc4[nH]3)c(N)nc2cc1OC	84	91.3	67.3
CN1CCN(c2cc3c(cc2Cl)CCN3C(=O)Cc2ccc(NC(=O)Nc3cccc4ccccc34)cc2)CC1	0.87	1.55	-1.64
N=C(N)NCC=C(c1ccccc1)c1ccccc1	8.32	5.26	6.35

SMILES	inhibition [1] [%]	inhibition [2] [%]	inhibition [3] [%]
CCCCCN1C(=O)N(c2ccc(Cl)c(Cl)c2)C(N(O)C(=O)Nc2ccc(Cl)c(Cl)c2)C1(C)C (stereo not given)	4.79	4.73	2.87
COc1ccc(CC(=O)NC(CCCN2CCC(c3ccccc3)CC2)c2ccc(Cl)c(Cl)c2)cc1OC (stereo not given)	1.29	2.2	0.22
O=c1cc(NCCCNCc2cc(Cl)c(Cl)cc2Cl)[nH]c2ccccc12	0.5	-0.04	0.23
O=C(Nc1ccc(F)cc1)NC1CCN(CCCCCNC(=O)C2CC2c2ccc(Cl)c(Cl)c2)CC1 (stereo not given)	1.84	1.54	2.31
Clc1cccc(C=NN=c2cc[nH]c3ccccc23)c1	1.39	2.56	2.9
O=C(Nc1cc(Cl)ccc1O)c1cnn2c(C(F)(F)F)cc(-c3cccs3)nc12	2.61	4.71	3.63
CCNc1cc(C(=O)N[C@@H](Cc2ccccc2)[C@H](O)CNCc2cc(OC)cc(OC)c2)cc(N2CCCS2(=O)=O)c1	1.6	2.17	-0.47
FC(F)(F)Oc1cccc(CNc2noc(-c3sccc3Br)n2)c1	2.52	2.93	0.8
CN(/N=C/C=C/c1ccc(Cl)cc1)c1nc(NCCc2ccc(O)cc2)nc(N2CCNCC2)n1	-0.76	0.71	-0.16
O=C(/C=C/c1cccc2c1OCO2)Nc1ccnc2ccncc12	1.56	1.4	1.89
Nc1nccc2ccc(Oc3ccncc3)cc12	2.47	3.29	4.2
Cc1cc(NC(=O)c2ccco2)ccc1OC1CCN(Cc2ccc(F)cc2)CC1	4.89	3.02	1.98
CCc1c(C)c(C#N)c2nc3ccccc3n2c1NCc1ccco1	4.43	4.23	2.13
COc1ccc(CNCc2ccc(-c3ccc(CNCCc4ccccc4)cn3)cc2)cn1	0.68	-0.51	1.46
COc1ccc2nc3cc(Cl)ccc3c(Nc3ccc(O)c(CN4CC5CCC(CC5)C4)c3)c2c1	4.99	4.24	3.82
CCOc1ccc2c(c1)OC(c1ccccc1)(C(F)(F)F)NC2=O (stereo not given)	0.56	-0.92	1.65
Cc1cccc(C)c1N1CCN(C2CCC(NC(=O)/C=C/c3ccccc3)CC2)CC1 (stereo not given)	1.7	1.21	1.49
